# Experiments:
# Test in all cases: DAPPL (digital affinity profiling via proximity ligation, sequencing); 10 mM Tris-HCl pH 7.5, 50 mM NaCl, 1 mM DTT, 4% glycerol, room temperature, 30 min; GST-TFs on glutathione beads, 16-mer random dsDNA library, 0.1% formaldehyde crosslink after washing; high values mean tight binding
# FLI1 = molecular target: T1, FLI1 (Homo sapiens, UniProt Q01543 1-452); conditions: protein: recombinant; tags: N-terminal GST; dsDNA, one strand shown
# T1 sequence: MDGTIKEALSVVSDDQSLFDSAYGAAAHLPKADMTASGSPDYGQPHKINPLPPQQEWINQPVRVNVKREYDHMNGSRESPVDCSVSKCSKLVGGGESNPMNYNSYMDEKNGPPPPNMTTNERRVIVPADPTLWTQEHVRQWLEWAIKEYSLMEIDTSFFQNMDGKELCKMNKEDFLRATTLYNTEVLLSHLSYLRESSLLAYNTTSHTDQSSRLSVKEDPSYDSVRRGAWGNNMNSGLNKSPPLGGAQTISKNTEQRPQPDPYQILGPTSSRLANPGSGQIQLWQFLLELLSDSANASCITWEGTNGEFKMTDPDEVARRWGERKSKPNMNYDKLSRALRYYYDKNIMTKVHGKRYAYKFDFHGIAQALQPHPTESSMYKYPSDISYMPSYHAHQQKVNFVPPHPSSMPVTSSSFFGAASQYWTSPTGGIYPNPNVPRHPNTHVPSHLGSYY
# In short: (§1)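 GST fusions of human transcription factors were expressed in yeast and captured with glutathione beads. Once given DNA barcodes and pooled alongside a tag-only sample, they were incubated for 30 min at room temperature with 200 nmole of a random double-stranded 16-mer DNA library in Tris/NaCl/DTT/glycerol buffer, then washed, crosslinked (0.1% formaldehyde), proximity-ligated, PCR-amplified and sequenced on an Illumina NextSeq500. The binding signal of each hexamer is its read frequency for a factor divided by its frequency for the tag-only sample.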
# ELK1 = molecular target: T2, ELK1 (Homo sapiens, UniProt P19419 1-428); conditions: protein: recombinant; tags: N-terminal GST; dsDNA, one strand shown
# T2 sequence: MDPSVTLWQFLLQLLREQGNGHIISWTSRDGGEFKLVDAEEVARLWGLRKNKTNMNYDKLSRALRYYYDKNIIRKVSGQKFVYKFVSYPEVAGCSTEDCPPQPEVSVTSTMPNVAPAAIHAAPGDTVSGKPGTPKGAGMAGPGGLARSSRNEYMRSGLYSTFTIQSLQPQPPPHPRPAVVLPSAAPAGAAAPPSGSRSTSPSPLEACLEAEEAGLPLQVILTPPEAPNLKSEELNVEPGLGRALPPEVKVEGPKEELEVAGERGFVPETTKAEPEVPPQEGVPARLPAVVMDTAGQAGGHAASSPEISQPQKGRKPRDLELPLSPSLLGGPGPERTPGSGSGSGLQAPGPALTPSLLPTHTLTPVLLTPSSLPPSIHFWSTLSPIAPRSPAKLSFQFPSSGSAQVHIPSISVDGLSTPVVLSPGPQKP
# In short: as §1
# GABPA = molecular target: T3, GABPA (Homo sapiens, UniProt Q06546 1-454); conditions: protein: recombinant; tags: N-terminal GST; dsDNA, one strand shown
# T3 sequence: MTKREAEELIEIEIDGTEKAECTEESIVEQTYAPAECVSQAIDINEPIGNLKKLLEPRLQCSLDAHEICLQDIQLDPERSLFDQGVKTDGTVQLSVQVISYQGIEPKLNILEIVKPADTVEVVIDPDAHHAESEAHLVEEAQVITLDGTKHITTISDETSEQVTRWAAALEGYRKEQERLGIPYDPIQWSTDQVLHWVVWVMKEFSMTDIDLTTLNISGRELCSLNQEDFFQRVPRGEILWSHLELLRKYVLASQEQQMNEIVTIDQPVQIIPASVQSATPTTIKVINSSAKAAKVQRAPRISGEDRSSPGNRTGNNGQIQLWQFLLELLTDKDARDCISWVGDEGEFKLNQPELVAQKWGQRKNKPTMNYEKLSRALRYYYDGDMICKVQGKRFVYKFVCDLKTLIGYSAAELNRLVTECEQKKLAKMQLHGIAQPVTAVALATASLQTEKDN
# In short: as §1
# ERG = molecular target: T4, ERG (Homo sapiens, UniProt P11308 1-479); conditions: protein: recombinant; tags: N-terminal GST; dsDNA, one strand shown
# T4 sequence: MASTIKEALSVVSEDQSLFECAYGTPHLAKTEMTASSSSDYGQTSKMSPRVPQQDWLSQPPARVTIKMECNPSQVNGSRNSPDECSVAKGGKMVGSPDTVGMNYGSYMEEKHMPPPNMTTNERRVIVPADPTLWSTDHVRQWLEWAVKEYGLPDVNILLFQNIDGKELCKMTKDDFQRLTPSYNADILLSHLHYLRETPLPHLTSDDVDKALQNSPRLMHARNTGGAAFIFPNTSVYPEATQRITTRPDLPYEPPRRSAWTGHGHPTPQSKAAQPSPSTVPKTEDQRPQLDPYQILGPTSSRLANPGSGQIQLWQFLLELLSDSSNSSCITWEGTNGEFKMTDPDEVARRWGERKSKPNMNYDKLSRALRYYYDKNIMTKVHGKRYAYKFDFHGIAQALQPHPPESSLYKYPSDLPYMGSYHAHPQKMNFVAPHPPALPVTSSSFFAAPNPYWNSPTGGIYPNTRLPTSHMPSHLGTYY
# In short: as §1
# ELF1 = ELF1 (Homo sapiens, UniProt P32519 1-619); conditions: protein: recombinant; tags: N-terminal GST; dsDNA, one strand shown
# In short: as §1
# EHF = molecular target: T5, EHF (Homo sapiens, UniProt Q9NZC4 1-300); conditions: protein: recombinant; tags: N-terminal GST; dsDNA, one strand shown
# T5 sequence: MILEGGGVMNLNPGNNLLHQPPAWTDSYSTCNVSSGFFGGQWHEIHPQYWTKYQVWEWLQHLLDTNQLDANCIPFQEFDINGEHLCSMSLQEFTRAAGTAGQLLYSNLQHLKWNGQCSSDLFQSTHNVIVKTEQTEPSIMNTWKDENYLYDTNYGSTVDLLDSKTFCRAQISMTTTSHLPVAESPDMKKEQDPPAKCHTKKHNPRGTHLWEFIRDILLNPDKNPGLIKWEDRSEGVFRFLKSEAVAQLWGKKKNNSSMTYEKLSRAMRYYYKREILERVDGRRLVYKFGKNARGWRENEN
# In short: as §1
# SPI1 = SPI1 (Homo sapiens, UniProt P17947 1-270); conditions: protein: recombinant; tags: N-terminal GST; dsDNA, one strand shown
# In short: as §1
# SPIB = SPIB (Homo sapiens, UniProt Q01892 1-262); conditions: protein: recombinant; tags: N-terminal GST; dsDNA, one strand shown
# In short: as §1
# ELK3 = molecular target: T6, ELK3 (Homo sapiens, UniProt P41970 1-407); conditions: protein: recombinant; tags: N-terminal GST; dsDNA, one strand shown
# T6 sequence: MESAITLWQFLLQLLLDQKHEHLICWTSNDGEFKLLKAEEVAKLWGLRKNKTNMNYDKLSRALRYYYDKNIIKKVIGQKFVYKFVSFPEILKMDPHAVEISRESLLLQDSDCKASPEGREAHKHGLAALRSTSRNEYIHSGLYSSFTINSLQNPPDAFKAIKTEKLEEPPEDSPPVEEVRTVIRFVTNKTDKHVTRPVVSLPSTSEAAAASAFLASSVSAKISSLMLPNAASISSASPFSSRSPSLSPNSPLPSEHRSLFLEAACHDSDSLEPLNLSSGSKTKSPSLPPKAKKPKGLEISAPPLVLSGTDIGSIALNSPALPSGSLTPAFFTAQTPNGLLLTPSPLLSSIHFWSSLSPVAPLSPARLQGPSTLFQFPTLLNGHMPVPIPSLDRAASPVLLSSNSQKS
# In short: as §1
# FEV = molecular target: T7, FEV (Homo sapiens, UniProt Q99581 1-238); conditions: protein: recombinant; tags: N-terminal GST; dsDNA, one strand shown
# T7 sequence: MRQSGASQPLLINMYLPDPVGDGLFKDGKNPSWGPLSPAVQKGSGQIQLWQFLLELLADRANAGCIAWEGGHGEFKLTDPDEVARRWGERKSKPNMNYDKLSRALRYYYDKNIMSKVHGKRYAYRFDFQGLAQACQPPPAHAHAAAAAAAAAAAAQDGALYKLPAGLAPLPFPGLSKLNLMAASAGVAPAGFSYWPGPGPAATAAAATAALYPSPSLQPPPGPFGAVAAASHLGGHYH
# In short: as §1
# ETV5 = ETV5 (Homo sapiens, UniProt P41161 1-510); conditions: protein: recombinant; tags: N-terminal GST; dsDNA, one strand shown
# In short: as §1
# HSF1 = HSF1 (Homo sapiens, UniProt Q00613 1-529); conditions: protein: recombinant; tags: N-terminal GST; chain copies: 3; dsDNA, one strand shown
# In short: as §1
# SPIC = molecular target: T8, SPIC (Homo sapiens, UniProt Q8N5J4 1-248); conditions: protein: recombinant; tags: N-terminal GST; dsDNA, one strand shown
# T8 sequence: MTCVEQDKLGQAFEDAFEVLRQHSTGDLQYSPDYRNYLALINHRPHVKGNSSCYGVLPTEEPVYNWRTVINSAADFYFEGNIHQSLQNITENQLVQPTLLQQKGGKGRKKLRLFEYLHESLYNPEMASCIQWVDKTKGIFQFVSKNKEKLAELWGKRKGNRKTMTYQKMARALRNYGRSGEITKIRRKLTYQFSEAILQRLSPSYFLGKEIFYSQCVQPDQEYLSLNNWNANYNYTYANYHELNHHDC
# In short: as §1
# ELF4 = ELF4 (Homo sapiens, UniProt Q99607 1-663); conditions: protein: recombinant; tags: N-terminal GST; dsDNA, one strand shown
# In short: as §1
# ELK4 = molecular target: T9, ELK4 (Homo sapiens, UniProt P28324-2 1-405); conditions: protein: recombinant; tags: N-terminal GST; dsDNA, one strand shown
# T9 sequence: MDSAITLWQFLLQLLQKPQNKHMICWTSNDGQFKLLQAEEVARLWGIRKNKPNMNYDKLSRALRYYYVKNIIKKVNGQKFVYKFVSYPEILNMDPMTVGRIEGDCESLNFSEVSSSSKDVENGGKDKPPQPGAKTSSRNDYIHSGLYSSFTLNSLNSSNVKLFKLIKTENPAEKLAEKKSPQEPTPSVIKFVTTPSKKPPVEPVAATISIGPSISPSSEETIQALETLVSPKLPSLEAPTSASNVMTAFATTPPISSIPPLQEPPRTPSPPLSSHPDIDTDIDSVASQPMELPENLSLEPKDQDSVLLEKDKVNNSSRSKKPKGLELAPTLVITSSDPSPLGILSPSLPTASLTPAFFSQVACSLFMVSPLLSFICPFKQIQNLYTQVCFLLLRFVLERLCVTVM
# In short: as §1
# ETV2 = molecular target: T10, ETV2 (Homo sapiens, UniProt O00321 1-342); conditions: protein: recombinant; tags: N-terminal GST; dsDNA, one strand shown
# T10 sequence: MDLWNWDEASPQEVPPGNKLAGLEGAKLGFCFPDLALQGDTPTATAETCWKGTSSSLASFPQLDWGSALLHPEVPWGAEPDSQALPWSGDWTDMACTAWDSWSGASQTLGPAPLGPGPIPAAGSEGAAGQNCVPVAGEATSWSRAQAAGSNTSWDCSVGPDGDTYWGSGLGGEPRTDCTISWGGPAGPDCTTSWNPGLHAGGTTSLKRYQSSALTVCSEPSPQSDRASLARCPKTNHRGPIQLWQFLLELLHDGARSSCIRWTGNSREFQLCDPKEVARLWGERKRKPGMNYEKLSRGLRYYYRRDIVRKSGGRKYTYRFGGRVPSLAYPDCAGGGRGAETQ
# In short: as §1
# ELF3 = molecular target: T11, ELF3 (Homo sapiens, UniProt P78545 1-371); conditions: protein: recombinant; tags: N-terminal GST; dsDNA, one strand shown
# T11 sequence: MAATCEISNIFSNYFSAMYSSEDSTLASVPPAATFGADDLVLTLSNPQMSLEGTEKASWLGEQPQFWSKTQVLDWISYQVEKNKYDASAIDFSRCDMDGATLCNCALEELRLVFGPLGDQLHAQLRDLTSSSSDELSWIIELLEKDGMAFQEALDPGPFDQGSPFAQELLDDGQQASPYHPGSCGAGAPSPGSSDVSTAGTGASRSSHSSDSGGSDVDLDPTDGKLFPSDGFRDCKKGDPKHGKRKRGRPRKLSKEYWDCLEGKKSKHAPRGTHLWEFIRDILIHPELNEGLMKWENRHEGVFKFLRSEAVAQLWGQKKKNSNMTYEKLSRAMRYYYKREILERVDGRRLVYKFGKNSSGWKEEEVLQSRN
# In short: as §1
# CRX = CRX (Homo sapiens, UniProt O43186 1-299); conditions: protein: recombinant; tags: N-terminal GST; dsDNA, one strand shown
# In short: as §1
# ETV1 = ETV1 (Homo sapiens, UniProt P50549 1-477); conditions: protein: recombinant; tags: N-terminal GST; dsDNA, one strand shown
# In short: as §1
# ETV1, sequence (P50549 whole entry): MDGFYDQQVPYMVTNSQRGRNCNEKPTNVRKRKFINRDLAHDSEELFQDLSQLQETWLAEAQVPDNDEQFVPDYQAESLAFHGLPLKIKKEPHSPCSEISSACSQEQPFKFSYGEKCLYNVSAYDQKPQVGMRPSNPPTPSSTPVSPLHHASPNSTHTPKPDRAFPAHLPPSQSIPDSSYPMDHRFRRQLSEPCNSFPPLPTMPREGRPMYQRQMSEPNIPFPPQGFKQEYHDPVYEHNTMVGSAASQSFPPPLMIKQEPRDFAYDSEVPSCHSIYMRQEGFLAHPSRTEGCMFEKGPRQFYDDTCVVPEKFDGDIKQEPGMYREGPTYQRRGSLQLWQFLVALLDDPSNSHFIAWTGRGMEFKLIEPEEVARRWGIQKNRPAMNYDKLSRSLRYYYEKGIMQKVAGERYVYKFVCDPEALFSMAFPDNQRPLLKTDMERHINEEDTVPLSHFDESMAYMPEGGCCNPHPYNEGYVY
# CRX, sequence (O43186 whole entry): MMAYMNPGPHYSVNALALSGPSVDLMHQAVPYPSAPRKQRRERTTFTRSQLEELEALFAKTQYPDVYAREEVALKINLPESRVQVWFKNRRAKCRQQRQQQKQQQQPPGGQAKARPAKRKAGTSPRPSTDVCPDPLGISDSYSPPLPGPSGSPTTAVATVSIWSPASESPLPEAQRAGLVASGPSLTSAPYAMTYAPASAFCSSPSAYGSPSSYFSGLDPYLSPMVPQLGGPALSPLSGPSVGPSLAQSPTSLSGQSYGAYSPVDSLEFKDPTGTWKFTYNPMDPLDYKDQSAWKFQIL
# SPIB, sequence (Q01892 whole entry): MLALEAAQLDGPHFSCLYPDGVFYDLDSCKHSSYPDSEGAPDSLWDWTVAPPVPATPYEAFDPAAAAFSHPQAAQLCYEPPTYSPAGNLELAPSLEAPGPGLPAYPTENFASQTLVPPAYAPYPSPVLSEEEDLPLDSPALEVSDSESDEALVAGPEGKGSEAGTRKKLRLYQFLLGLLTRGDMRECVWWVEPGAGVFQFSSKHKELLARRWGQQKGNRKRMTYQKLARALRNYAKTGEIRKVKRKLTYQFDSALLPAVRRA
# ELF1, sequence (P32519 whole entry): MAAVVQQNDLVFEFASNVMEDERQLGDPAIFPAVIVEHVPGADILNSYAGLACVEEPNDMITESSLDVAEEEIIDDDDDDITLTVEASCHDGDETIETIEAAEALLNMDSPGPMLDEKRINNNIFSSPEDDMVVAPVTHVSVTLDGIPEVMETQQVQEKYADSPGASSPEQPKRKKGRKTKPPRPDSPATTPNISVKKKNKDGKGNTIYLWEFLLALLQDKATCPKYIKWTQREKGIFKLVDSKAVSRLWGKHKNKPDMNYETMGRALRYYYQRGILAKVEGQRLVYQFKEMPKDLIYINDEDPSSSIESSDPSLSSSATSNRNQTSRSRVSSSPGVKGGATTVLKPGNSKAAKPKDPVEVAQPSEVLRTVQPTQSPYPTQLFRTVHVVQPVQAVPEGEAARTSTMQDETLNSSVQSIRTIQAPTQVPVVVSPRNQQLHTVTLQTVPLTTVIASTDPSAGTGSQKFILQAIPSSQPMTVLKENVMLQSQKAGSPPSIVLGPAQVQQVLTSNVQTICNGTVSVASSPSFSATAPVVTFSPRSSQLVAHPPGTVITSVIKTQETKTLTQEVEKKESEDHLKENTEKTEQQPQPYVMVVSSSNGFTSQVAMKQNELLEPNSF
# ELF4, sequence (Q99607 whole entry): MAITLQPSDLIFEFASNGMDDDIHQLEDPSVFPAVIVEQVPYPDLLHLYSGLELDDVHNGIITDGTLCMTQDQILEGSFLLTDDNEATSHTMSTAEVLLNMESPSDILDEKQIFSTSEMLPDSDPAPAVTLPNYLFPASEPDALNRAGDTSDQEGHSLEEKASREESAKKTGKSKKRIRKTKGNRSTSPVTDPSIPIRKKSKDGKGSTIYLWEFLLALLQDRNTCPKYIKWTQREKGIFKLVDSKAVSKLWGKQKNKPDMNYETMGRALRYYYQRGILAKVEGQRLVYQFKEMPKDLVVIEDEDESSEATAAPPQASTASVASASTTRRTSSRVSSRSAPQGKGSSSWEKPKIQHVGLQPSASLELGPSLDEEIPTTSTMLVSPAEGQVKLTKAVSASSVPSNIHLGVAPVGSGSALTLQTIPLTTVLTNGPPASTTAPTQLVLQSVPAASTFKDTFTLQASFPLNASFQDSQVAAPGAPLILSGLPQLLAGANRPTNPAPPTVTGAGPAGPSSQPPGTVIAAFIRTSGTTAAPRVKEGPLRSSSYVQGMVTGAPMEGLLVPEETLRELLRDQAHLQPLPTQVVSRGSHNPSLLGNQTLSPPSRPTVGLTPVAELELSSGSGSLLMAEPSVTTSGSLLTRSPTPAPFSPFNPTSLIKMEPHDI
# HSF1, sequence (Q00613 whole entry): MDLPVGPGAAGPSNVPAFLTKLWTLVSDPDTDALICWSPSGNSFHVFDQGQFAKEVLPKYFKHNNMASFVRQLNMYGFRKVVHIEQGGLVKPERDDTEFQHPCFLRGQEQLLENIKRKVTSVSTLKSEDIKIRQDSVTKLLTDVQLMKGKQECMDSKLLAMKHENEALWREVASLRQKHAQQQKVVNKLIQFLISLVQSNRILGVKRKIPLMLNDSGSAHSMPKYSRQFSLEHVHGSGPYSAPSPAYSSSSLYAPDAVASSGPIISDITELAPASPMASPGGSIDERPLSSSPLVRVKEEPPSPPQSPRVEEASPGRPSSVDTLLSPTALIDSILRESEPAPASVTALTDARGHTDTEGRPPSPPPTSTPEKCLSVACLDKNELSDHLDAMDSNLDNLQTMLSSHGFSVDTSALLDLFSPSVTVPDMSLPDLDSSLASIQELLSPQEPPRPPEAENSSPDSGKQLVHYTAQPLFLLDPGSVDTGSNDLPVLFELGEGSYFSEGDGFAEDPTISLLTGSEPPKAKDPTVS
# ETV5, sequence (P41161 whole entry): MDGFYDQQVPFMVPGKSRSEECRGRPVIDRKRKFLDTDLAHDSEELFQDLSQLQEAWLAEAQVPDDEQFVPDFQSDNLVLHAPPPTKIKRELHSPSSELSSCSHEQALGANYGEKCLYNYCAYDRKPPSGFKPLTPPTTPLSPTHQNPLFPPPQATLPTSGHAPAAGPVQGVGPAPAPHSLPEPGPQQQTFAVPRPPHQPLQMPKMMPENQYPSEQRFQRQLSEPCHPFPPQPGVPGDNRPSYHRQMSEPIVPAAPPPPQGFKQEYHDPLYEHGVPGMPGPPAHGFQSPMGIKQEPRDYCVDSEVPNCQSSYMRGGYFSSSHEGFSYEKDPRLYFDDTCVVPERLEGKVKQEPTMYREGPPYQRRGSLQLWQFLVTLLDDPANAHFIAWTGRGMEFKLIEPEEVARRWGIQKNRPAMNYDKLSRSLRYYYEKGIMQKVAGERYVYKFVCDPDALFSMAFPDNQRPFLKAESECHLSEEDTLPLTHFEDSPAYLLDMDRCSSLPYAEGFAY
sequence,measurement,setting,value
ATTCCA,binding signal,FLI1,"1.17 fold enrichment (6-mer frequency, TF over GST control)"
same,binding signal,ELK1,"1.1 fold enrichment (6-mer frequency, TF over GST control)"
same,binding signal,GABPA,"1.16 fold enrichment (6-mer frequency, TF over GST control)"
same,binding signal,ERG,"1.14 fold enrichment (6-mer frequency, TF over GST control)"
same,binding signal,ELF1,"1.22 fold enrichment (6-mer frequency, TF over GST control)"
same,binding signal,EHF,"1.13 fold enrichment (6-mer frequency, TF over GST control)"
same,binding signal,SPI1,"1.16 fold enrichment (6-mer frequency, TF over GST control)"
same,binding signal,SPIB,"1.1 fold enrichment (6-mer frequency, TF over GST control)"
same,binding signal,ELK3,"1.25 fold enrichment (6-mer frequency, TF over GST control)"
same,binding signal,FEV,"1.07 fold enrichment (6-mer frequency, TF over GST control)"
same,binding signal,ETV5,"1.18 fold enrichment (6-mer frequency, TF over GST control)"
same,binding signal,HSF1,"2.28 fold enrichment (6-mer frequency, TF over GST control)"
same,binding signal,SPIC,"1.14 fold enrichment (6-mer frequency, TF over GST control)"
same,binding signal,ELF4,"1.25 fold enrichment (6-mer frequency, TF over GST control)"
same,binding signal,ELK4,"1.19 fold enrichment (6-mer frequency, TF over GST control)"
same,binding signal,ETV2,"1.25 fold enrichment (6-mer frequency, TF over GST control)"
same,binding signal,ELF3,"1.04 fold enrichment (6-mer frequency, TF over GST control)"
same,binding signal,CRX,"1.58 fold enrichment (6-mer frequency, TF over GST control)"
same,binding signal,ETV1,"1.11 fold enrichment (6-mer frequency, TF over GST control)"
